{"source": "the supplement of paper PMC6555819", "data": [{"system": "LXRa homodimer (NR concentration 270 nM)", "assay": "PBM binding z-score (relative to random genomic background probes); higher = stronger binding; sequences stand for … in GC…GCGATTGACAGCGTAGAATGAAGG", "method_in_brief": "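For binding z-scores, the reference was random background probes on custom Agilent 4×180K protein-binding microarrays. These arrays were incubated 1 h with ligand-free nuclear receptor dimers in PBS pH 7.4, 2% milk, 0.02% Triton X-100, 1 mM DTT, 0.2 mg/mL BSA and 0.4 mg/ml salmon testes DNA. Fluorescence was scanned after antibody detection of each partner (one per run) and regression-normalized.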", "values": [{"sequence": "TCTCGGAGGACACGAAAGTCAGAGCTTTCCAGAG", "PBM binding z-score": -0.708}, {"sequence": "TCAGACAGGTGAAGTTAACTCAGGTACGCAGTCG", "PBM binding z-score": 0.0333}, {"sequence": "CCTAGTTGATCAGGAGGTCACACACCGGATATGA", "PBM binding z-score": 3.16}, {"sequence": "ACAGATAGGTGATGAAGGTAACTCAGGCTATCAT", "PBM binding z-score": -0.27}, {"sequence": "GTTATTAGTTGAAAGGGCAACCGAATGATTCTCG", "PBM binding z-score": 1.19}, {"sequence": "AATACAGGGTCACTAGGGCAGAGTAGGTACGAAT", "PBM binding z-score": 1.38}, {"sequence": "GATACAGGGTCAAGTCCAGAGTACGCGTATTGAT", "PBM binding z-score": 0.0543}, {"sequence": "CGTCAAAGTCCAACTAAGGTAACGTAAAGCACGC", "PBM binding z-score": 0.14}, {"sequence": "CTCGAAAGGTCGGTTGAGATGAGTATACGGATAA", "PBM binding z-score": 0.0638}, {"sequence": "CCGACTGGTGCATAAGGTTACCATAAGCCAGCCC", "PBM binding z-score": 0.0222}, {"sequence": "TCTTGTAGATCAATAGAGGTTAAGATAGTGCGCT", "PBM binding z-score": 0.813}, {"sequence": "ACTAGCAGGCCAAGTTTGGCTCACTCAAACAAAG", "PBM binding z-score": -0.635}, {"sequence": "ATAATGAGGTTATTAAGATCAGGGAATTGCGGTC", "PBM binding z-score": 0.684}, {"sequence": "TCTTGTAGATCAATAGAGGTTATGAAAGTGCGCT", "PBM binding z-score": 0.696}, {"sequence": "ATCACTAGGTAAAGTTCAGTGAAAGATCGATAGA", "PBM binding z-score": 1.43}, {"sequence": "CGAACGAGGGCATGAGTTCATAGCAAATGCCGAT", "PBM binding z-score": 1}, {"sequence": "CCTTACGGGTCACGAGGGTATAGCACGACGAGCG", "PBM binding z-score": -0.0656}, {"sequence": "CCGACTGGGGCAAGGTTACCATTACGCACAGCCA", "PBM binding z-score": -0.221}, {"sequence": "TTACCAAGGTGAAAGGTCGTGGATGCACGCCTTG", "PBM binding z-score": -0.0355}, {"sequence": "CCAGACATGTGAGAAGGTAACTCAGCCTCGATTA", "PBM binding z-score": 0.298}, {"sequence": "TCTATTAGTTGAAGGGCAATCGACGAGTCCGTTT", "PBM binding z-score": 0.341}, {"sequence": "ATCGAAAGGTCGTGAGGTGAGTATACAGAAAGGC", "PBM binding z-score": 0.175}, {"sequence": "TGTCAAAGTTCAAAGGTAATGTAAGTATCCACAC", "PBM binding z-score": 4.51}, {"sequence": "ATCGAGAGGTCGACGAGGTGAGTATACACCGTTT", "PBM binding z-score": -0.165}, {"sequence": "TAGCCTAGGTCAGATCGGCCCAGTATACGCTATA", "PBM binding z-score": -0.637}, {"sequence": "GGAACGAGGGCAAGCTGATAGCAGAGTTTGATGG", "PBM binding z-score": -0.473}, {"sequence": "CCTATTAGTTGACCATAAGTGCAACCGAAGCTCG", "PBM binding z-score": 1.25}, {"sequence": "CCTAGTTGGTCAAGGTCACAGACGCTATAGGTAC", "PBM binding z-score": 1.56}, {"sequence": "ATTAGTTGGTCAGCTGAGGTCACACACAATTCGG", "PBM binding z-score": 3.19}, {"sequence": "AGAACGAGGGCACGCTGAGTTGATCGCAGAGTAG", "PBM binding z-score": -0.623}, {"sequence": "CCGAGTAGGTTATCGGGCATTCAGGCAACGGTGA", "PBM binding z-score": 0.154}, {"sequence": "TCTAGTTGGTCAAAGGTCGCACACTCGAAATGCG", "PBM binding z-score": 0.642}, {"sequence": "TCTGCTAGGTCAACGATGGTCAGCTGATCTGCTA", "PBM binding z-score": -0.222}, {"sequence": "CGAACTAGGTCATTGACATGACAGTGAATAGTAA", "PBM binding z-score": 0.582}, {"sequence": "ATCTCTAGGTAAAGATAGCTCAGTGAATGCAAAT", "PBM binding z-score": -0.237}, {"sequence": "TCTTGTGGATCAACAGGAGGTTAAGAAAGATCGA", "PBM binding z-score": -0.115}, {"sequence": "TGAATGAGGTTAAAGATGAGGGAACGTGGCGTCG", "PBM binding z-score": 0.0267}, {"sequence": "TGAATGAGGTTAAAGATCAGCGAACGTGGCGTCG", "PBM binding z-score": -0.568}, {"sequence": "CCAGTCAGGTGAGAAGGTAACTCAGCCTCGATTA", "PBM binding z-score": -0.218}, {"sequence": "TCTTGTAGATCAATAGAGGTTACGAAAGTGCGCT", "PBM binding z-score": 0.474}]}]}
